Measurements reported in the supplement of paper PMC10849652.
Of roughly 7,900 targets only a part is listed; those with a hit were picked by preference. About 0.6% of all pairs of compound and target were hits. Unmarked numbers belong to inactive results.

How the values were obtained:
Assay in all cases: log2 fold change, soluble protein after heating vs DMSO (PISA); higher = thermal stabilisation; K562 cells, 10 uM, 30 min; active = over 0.2 and 3.5 SD of the protein, either way, in both replicates (recomputed)
[1] = compound: CS(=O)(=O)c1ccc(-c2cnc(N)c(C(=O)Nc3ccccc3)n2)cc1
In short: (§1)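 K562 cells at 2×10^6 cells/mL were treated with 10 μM compound for 30 min. Aliquots were heated for 3 min across 48°C-58°C, pooled, and extracted in PBS with 0.5% NP-40 at 4°C; soluble protein was the supernatant after 21,000xg for 90 min. Soluble protein was quantified by TMTpro 16plex LC-MS/MS with channel sums equalised, and reported as log2 fold change in thermal stability against DMSO controls, with values from duplicates.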

crizotinib = compound: C[C@@H](Oc1cc(-c2cnn(C3CCNCC3)c2)cnc1N)c1c(Cl)ccc(F)c1Cl [crizotinib]
In short: as §1

[2] = compound: C[C@@H]1COCCN1C2=NC(=NC(=C2)C3(CC3)S(=O)(=O)C)C4=C5C=CNC5=CC=C4
In short: as §1

[3] = compound: C[C@H](C1=CC=C(C=C1)C(=O)NC2=C3C=CNC3=NC=C2)N
In short: as §1

duvelisib = compound: C[C@H](Nc1ncnc2nc[nH]c12)c1cc2cccc(Cl)c2c(=O)n1-c1ccccc1 [duvelisib]
In short: as §1

gandotinib = compound: Cc1cc(Nc2cc(CN3CCOCC3)c3nc(C)c(Cc4ccc(Cl)cc4F)n3n2)n[nH]1 [gandotinib]
In short: as §1

tozasertib = compound: Cc1cc(Nc2cc(N3CCN(C)CC3)nc(Sc3ccc(NC(=O)C4CC4)cc3)n2)n[nH]1 [tozasertib]
In short: as §1

[4] = compound: Cc1cc(SCc2sc(-c3ccc(C(F)(F)F)cc3)nc2C)ccc1OCC(=O)O
In short: as §1

doramapimod = compound: Cc1ccc(-n2nc(C(C)(C)C)cc2NC(=O)Nc2ccc(OCCN3CCOCC3)c3ccccc23)cc1 [doramapimod]
In short: as §1

ispinesib = compound: Cc1ccc(C(=O)N(CCCN)[C@@H](c2nc3cc(Cl)ccc3c(=O)n2Cc2ccccc2)C(C)C)cc1 [ispinesib]
In short: as §1

bafetinib = compound: Cc1ccc(NC(=O)c2ccc(CN3CC[C@H](N(C)C)C3)c(C(F)(F)F)c2)cc1Nc1nccc(-c2cncnc2)n1 [bafetinib]
In short: as §1

[5] = compound: Cc1cccc(CC(=O)N2CCc3c2ccc(-c2cn(C)c4ncnc(N)c24)c3F)n1
In short: as §1

nilotinib = compound: Cc1cn(-c2cc(NC(=O)c3ccc(C)c(Nc4nccc(-c5cccnc5)n4)c3)cc(C(F)(F)F)c2)cn1 [nilotinib]
In short: as §1

[6] = compound: Cc1nc(Nc2n[nH]c3c2CN(C(=O)N[C@H](CN(C)C)c2ccccc2)C3(C)C)c2sccc2n1
In short: as §1

dasatinib = compound: Cc1nc(Nc2ncc(C(=O)Nc3c(C)cccc3Cl)s2)cc(N2CCN(CCO)CC2)n1 [dasatinib]
In short: as §1

[7] = compound: Cc1ncc(-c2ccnc(Nc3ccc(S(C)(=O)=O)cc3)n2)n1C(C)C
In short: as §1

[8] = compound: Cn1cc(-c2ccc3c(c2)CCN3C(=O)Cc2cccc(C(F)(F)F)c2)c2c(N)ncnc21
In short: as §1

[9] = compound: Cn1cc(-c2ccc3nnc(C(F)(F)c4ccc5ncccc5c4)n3n2)cn1
In short: as §1

tipifarnib = compound: Cn1cncc1[C@@](N)(c1ccc(Cl)cc1)c1ccc2c(c1)c(-c1cccc(Cl)c1)cc(=O)n2C [tipifarnib]
In short: as §1

mubritinib = compound: FC(F)(F)c1ccc(/C=C/c2nc(COc3ccc(CCCCn4ccnn4)cc3)co2)cc1 [mubritinib]
In short: as §1

Sequence of UniProt O95801 (O95801 whole entry, looked up): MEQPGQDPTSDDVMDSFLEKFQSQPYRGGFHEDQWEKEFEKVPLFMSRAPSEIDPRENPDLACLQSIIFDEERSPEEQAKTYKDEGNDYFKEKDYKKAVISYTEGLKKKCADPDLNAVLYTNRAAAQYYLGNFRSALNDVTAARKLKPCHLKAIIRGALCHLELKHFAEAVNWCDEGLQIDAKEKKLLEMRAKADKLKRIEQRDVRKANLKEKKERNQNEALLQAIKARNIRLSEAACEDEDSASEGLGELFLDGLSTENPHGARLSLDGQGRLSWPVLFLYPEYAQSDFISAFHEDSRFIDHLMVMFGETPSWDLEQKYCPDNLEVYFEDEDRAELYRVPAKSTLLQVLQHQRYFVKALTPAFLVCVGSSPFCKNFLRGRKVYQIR
Sequence of UniProt Q9NP79 (Q9NP79 whole entry, looked up): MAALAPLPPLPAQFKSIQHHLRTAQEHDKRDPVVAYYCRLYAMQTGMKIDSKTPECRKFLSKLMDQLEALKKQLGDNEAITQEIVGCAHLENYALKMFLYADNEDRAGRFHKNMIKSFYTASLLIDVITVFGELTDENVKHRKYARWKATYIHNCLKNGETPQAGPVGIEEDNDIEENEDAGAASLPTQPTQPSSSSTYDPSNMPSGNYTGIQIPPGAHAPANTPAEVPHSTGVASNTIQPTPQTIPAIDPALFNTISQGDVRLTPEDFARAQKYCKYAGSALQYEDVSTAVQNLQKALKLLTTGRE
Sequence of UniProt Q9UK41 (Q9UK41 whole entry, looked up): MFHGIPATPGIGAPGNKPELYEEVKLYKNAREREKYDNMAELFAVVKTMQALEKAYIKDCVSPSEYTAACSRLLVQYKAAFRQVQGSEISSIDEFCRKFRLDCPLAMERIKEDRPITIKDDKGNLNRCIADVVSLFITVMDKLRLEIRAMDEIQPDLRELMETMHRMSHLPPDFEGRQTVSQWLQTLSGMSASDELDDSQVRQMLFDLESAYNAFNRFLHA
Sequence of UniProt Q9NQW7 (Q9NQW7 whole entry, looked up): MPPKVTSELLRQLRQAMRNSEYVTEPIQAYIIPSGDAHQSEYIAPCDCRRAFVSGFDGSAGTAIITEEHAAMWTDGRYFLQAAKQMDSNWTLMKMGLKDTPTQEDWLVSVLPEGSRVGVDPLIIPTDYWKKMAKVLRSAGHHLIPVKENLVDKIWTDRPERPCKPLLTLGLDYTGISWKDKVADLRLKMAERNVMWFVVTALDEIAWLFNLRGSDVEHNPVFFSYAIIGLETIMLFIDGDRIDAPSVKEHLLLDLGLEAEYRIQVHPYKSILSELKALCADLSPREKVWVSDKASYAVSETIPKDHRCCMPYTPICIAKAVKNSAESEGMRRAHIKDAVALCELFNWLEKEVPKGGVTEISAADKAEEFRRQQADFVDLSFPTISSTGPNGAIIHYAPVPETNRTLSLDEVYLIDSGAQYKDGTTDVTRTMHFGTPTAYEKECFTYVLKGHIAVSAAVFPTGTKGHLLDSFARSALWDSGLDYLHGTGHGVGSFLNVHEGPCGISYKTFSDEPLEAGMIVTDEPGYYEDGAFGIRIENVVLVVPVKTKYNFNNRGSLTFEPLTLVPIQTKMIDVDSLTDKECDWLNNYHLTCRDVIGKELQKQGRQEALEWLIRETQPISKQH
Sequence of UniProt P51809 (P51809 whole entry, looked up): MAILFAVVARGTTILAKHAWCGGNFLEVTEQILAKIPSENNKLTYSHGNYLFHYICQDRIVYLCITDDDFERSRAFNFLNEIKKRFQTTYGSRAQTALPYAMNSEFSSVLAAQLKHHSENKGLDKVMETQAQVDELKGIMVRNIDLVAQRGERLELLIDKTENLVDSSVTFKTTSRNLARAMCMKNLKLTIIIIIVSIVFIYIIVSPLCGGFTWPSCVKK
Sequence of UniProt Q7Z3J2 (Q7Z3J2 whole entry, looked up): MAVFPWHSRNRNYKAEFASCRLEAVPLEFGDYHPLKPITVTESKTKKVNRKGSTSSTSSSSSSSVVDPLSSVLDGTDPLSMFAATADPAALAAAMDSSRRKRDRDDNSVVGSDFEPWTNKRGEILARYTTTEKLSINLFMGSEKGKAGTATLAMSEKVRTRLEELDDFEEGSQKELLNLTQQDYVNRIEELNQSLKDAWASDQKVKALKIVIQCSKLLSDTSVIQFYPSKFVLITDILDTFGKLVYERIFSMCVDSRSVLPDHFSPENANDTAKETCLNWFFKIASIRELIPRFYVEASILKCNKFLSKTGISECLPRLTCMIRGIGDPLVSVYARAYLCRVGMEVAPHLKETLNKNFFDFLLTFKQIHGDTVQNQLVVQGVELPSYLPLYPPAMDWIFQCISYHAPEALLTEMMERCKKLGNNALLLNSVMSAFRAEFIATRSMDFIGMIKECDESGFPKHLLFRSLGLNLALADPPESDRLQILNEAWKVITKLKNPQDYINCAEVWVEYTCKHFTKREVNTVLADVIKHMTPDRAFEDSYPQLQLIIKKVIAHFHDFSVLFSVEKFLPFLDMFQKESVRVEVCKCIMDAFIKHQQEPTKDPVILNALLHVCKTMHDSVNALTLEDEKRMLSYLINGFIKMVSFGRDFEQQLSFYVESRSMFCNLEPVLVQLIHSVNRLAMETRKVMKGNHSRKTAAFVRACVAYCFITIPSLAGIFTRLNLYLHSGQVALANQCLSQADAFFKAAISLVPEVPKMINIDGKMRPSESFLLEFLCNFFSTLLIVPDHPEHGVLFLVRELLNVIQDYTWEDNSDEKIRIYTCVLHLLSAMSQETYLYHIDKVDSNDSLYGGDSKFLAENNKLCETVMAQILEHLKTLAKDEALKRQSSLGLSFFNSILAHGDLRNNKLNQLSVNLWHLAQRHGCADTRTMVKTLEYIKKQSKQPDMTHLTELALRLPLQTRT
Sequence of UniProt Q15629 (Q15629 whole entry, looked up): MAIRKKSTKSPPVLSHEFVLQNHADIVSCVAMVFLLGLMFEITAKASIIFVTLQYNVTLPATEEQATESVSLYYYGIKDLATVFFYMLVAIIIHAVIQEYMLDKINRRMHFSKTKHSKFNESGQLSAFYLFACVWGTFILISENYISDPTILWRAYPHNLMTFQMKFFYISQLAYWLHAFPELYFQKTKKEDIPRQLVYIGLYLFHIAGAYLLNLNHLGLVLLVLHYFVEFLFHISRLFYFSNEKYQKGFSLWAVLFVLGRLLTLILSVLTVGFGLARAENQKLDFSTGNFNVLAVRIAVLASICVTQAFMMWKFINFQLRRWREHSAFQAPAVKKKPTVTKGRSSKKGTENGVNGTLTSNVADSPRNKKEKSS
Sequence of UniProt Q14139 (Q14139 whole entry, looked up): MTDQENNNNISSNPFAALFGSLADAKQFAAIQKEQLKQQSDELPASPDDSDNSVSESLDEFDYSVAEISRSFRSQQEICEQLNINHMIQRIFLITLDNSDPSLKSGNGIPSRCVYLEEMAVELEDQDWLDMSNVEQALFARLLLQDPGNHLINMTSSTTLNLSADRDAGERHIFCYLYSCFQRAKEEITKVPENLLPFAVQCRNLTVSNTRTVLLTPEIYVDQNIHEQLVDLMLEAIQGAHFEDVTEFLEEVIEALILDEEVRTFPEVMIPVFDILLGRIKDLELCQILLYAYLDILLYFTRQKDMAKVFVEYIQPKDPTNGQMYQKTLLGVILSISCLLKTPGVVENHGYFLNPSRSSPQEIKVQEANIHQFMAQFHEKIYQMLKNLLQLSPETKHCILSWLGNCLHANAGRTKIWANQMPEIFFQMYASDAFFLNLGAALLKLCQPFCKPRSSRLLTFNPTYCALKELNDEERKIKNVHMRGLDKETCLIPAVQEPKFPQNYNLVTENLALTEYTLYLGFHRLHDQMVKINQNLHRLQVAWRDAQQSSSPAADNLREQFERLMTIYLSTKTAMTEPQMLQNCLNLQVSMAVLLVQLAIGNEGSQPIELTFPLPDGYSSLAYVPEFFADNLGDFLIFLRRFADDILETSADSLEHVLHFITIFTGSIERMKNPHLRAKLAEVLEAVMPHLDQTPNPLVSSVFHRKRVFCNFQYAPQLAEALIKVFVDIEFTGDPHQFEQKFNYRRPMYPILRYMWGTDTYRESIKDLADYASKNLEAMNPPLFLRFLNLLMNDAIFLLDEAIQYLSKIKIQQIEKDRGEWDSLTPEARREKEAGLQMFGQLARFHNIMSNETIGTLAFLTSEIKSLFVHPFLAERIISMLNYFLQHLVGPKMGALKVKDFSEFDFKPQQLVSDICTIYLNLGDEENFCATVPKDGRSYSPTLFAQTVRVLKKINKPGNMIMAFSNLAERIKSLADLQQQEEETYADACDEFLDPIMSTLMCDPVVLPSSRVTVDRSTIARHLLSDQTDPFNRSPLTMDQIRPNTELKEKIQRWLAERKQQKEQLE
Sequence of UniProt Q9Y3C0 (Q9Y3C0 whole entry, looked up): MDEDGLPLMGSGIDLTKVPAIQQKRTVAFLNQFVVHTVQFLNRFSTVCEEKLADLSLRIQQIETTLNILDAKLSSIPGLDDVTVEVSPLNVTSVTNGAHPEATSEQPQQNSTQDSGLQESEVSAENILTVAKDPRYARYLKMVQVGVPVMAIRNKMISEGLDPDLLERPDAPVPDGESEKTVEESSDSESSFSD
Sequence of UniProt Q15642 (Q15642 whole entry, looked up): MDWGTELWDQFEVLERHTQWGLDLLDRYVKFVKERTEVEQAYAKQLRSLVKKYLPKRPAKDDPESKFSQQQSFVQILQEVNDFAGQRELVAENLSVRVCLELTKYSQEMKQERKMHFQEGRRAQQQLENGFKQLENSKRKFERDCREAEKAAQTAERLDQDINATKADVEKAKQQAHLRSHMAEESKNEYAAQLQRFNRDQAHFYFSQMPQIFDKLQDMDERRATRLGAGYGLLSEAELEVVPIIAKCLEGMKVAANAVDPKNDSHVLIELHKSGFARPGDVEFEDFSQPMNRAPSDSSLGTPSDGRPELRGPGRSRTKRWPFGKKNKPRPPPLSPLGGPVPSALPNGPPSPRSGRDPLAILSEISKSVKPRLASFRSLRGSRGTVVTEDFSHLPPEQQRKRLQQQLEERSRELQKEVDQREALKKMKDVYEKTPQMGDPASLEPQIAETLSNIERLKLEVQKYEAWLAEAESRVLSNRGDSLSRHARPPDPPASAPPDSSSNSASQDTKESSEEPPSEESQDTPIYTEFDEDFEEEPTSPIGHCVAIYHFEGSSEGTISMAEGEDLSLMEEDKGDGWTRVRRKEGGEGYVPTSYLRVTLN

| Target | log2 fold change [1] | log2 fold change (crizotinib) | log2 fold change [2] | log2 fold change [3] | log2 fold change (duvelisib) | log2 fold change (gandotinib) | log2 fold change (tozasertib) | log2 fold change [4] | log2 fold change (doramapimod) | log2 fold change (ispinesib) | log2 fold change (bafetinib) | log2 fold change [5] | log2 fold change (nilotinib) | log2 fold change [6] | log2 fold change (dasatinib) | log2 fold change [7] | log2 fold change [8] | log2 fold change [9] | log2 fold change (tipifarnib) | log2 fold change (mubritinib) |
| --- | --- | --- | --- | --- | --- | --- | --- | --- | --- | --- | --- | --- | --- | --- | --- | --- | --- | --- | --- | --- |
| VPS53 isoform 4 (UniProt Q5VIR6) | 0.087 | -0.095 | -0.004 | 0.006 | -0.033 | 0 | 0.061 | 0.059 | 0.036 | -0.113 | -0.04 | 0.036 | -0.1 | -0.148 | -0.087 | 0.037 | -0.035 | -0.027 | -0.061 | 0.003 |
| VPS13B (UniProt Q7Z7G8) | 0.023 | 0.015 | 0.045 | -0.033 | -0.064 | -0.062 | -0.01 | 0.015 | 0.028 | -0.134 | -0.075 | -0.012 | -0.005 | 0.049 | 0.047 | -0.004 | 0.005 | 0.029 | 0.037 | 0.01 |
| TRAM1 (UniProt Q15629) | 0.075 | -0.587 (active) | 0.017 | 0.014 | -0.003 | -0.47 (active) | -0.124 | 0.09 | -0.119 | -0.964 (active) | -0.152 | 0.117 | -0.075 | 0.074 | -0.138 | 0.072 | -0.07 | 0.02 | -0.152 | -0.022 |
| VTA1 (UniProt Q9NP79) | 0.032 | -0.049 | 0.056 | -0.019 | 0.019 | -0.127 | 0.004 | 0.057 | -0.021 | -0.014 | -0.035 | 0.081 | -0.07 | -0.011 | -0.109 | -0.005 | 0.035 | 0 | -0.109 | 0.033 |
| TTC4 (UniProt O95801) | 0.046 | -0.001 | 0.017 | 0.029 | 0.032 | -0.025 | 0.061 | 0.134 | -0.028 | 0.108 | 0.036 | 0.116 | -0.034 | -0.094 | -0.137 | 0.003 | 0.019 | 0 | -0.077 | 0.061 |
| TMEM63B (UniProt Q5T3F8) | -0.127 | 0.045 | -0.042 | -0.014 | -0.085 | -0.028 | -0.007 | 0.015 | -0.047 | -0.312 (active) | 0.013 | 0.002 | -0.008 | -0.021 | 0.026 | -0.061 | 0.006 | 0.004 | 0.008 | 0.047 |
| TMEM189-UBE2V1 (UniProt I3L0A0) | 0.063 | 0.022 | 0.051 | 0.051 | 0.042 | 0.007 | -0.009 | -0.034 | 0.021 | 0.071 | -0.038 | -0.035 | -0.012 | 0.229 (active) | -0.009 | 0.055 | 0.015 | 0.069 | 0.056 | 0.026 |
| UBE4A isoform 2 (UniProt Q14139) | 0.036 | -0.275 | 0.069 | 0.29 (active) | 0.006 | -0.076 | 0.037 | 0.117 | -0.023 | -0.172 | 0.01 | 0.065 | -0.111 | -0.162 | -0.196 | 0.015 | -0.183 | -0.023 | -0.092 | 0.021 |
| WASHC3 (UniProt Q9Y3C0) | -0.014 | -0.274 (active) | 0.096 | -0.039 | 0.012 | -0.041 | 0.021 | 0.014 | 0.048 | -0.4 (active) | -0.06 | -0.032 | -0.042 | 0.001 | 0.047 | 0.028 | 0.035 | 0.048 | 0.029 | 0.003 |
| TRIP10 isoform 2 (UniProt Q15642) | 0.132 | 0.056 | -0.007 | 0.108 | 0.001 | 0.147 | 0.101 | -0.089 | -0.035 | 0.309 | -0.019 | 0.026 | 0.005 | -0.174 | 0.035 | -0.162 | -0.033 | -0.135 | -0.04 | 0.142 |
| VPS35L (UniProt Q7Z3J2) | 0.054 | -0.128 | -0.043 | 0.186 | 0.033 | 0 | 0.026 | 0.023 | 0.02 | -0.11 | 0.006 | -0.008 | -0.201 | 0.101 | -0.056 | -0.123 | -0.152 | 0.009 | -0.002 | 0.02 |
| XPNPEP1 isoform 3 (UniProt Q9NQW7) | 0.069 | -0.023 | 0.098 | -0.076 | 0.036 | -0.053 | -0.023 | 0.007 | 0.028 | -0.015 | -0.047 | -0.013 | -0.036 | 0.014 | -0.086 | -0.028 | 0.084 | 0.039 | -0.033 | 0.042 |
| TNPO1 (UniProt Q92973) | -0.008 | -0.034 | 0.058 | -0.116 | 0.002 | -0.128 | 0.052 | 0.011 | -0.034 | -0.113 | -0.104 | 0.022 | -0.037 | -0.128 | -0.067 | -0.079 | -0.034 | 0.009 | -0.026 | 0.005 |
| VAMP7 (UniProt P51809) | 0.021 | -0.299 (active) | 0.005 | -0.046 | -0.005 | -0.026 | 0.005 | -0.011 | -0.007 | -0.275 (active) | -0.066 | 0.025 | -0.034 | -0.04 | 0.002 | 0.023 | 0.017 | 0.086 | -0.04 | 0.003 |
| WEE1 (UniProt P30291) | -0.3 | -0.025 | -1.07 (active) | 0.094 | 0.026 | 0.247 | -0.5 | -0.049 | 0.026 | 0.046 | -0.152 | -0.062 | 0.182 | -0.905 (active) | 0.805 (active) | 0.311 | -0.043 | -0.037 | -0.037 | 0.394 |
| VPS28 (UniProt Q9UK41) | 0.01 | 0.051 | 0.063 | -0.091 | 0.044 | -0.055 | 0 | 0.096 | 0.035 | -0.041 | -0.017 | -0.021 | -0.153 | -0.063 | -0.209 | -0.019 | 0.01 | 0.006 | -0.051 | 0.046 |
